Screening data deposited in PubChem by several laboratories.
Sampled rows, rich in hits. Any-hit rate of the full collection: about 1.6%.
NR1D1 modulator = Rev-erb alpha (human) modulation; P20393; Rev-erbα–FITC-DNA binding, fluorescence polarization, 90 min; activity, % at 10 µM; 370,000 compounds, 0.79% hits; AID 1259318;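 active = activity above about 14%, limit read from the data; passing the limit was not always enough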;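 note: 0% = DMSO wells with 35 nM protein and 100% = DMSO wells with 750 nM protein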
NPR2 activator = GC-B (human) receptor activation; activation, % at 10 µM; HEK293-GC-B cells, CNP EC30, cGMP TR-FRET; 0% at EC30 CNP, 100% saturating CNP; 370,000 compounds, 0.11% hits; AID 1920062;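 active = activation at 10 µM reaching about 35% in either raw or pattern-adjusted values, limit read from the data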
V-ATPase pHluor = regulators of yeast V-ATPase proton transport; S. cerevisiae, pHLuorin cytosolic pH fluorescence; response, % at 10 µM; 350,000 compounds, 0.37% hits; AID 504577; in the data active = response mostly above about 7.3%, no sharp cut-off; inactive = mostly below about 5.4%; note: actives read high
PG9 binder = small molecules binding HIV-1 gp120 antibody PG9 | TR-FRET gp120-PG9 antibody binding | AID 624416 | inhibition, % at 6.7 µM | 360,000 compounds, 0.43% hits; in the data active = inhibition above about 8.5%
NPR1 activator = GC-A (human) enzyme activation. P16066. HEK293 GC-A cells, cGMP TR-FRET, EC30 ANP; 0% at EC30 ANP, 100% saturating ANP. activation, % at 10 µM. 370,000 compounds, 0.14% hits; in the data active = activation above about 40%
Target sequence (P16066 whole entry, looked up): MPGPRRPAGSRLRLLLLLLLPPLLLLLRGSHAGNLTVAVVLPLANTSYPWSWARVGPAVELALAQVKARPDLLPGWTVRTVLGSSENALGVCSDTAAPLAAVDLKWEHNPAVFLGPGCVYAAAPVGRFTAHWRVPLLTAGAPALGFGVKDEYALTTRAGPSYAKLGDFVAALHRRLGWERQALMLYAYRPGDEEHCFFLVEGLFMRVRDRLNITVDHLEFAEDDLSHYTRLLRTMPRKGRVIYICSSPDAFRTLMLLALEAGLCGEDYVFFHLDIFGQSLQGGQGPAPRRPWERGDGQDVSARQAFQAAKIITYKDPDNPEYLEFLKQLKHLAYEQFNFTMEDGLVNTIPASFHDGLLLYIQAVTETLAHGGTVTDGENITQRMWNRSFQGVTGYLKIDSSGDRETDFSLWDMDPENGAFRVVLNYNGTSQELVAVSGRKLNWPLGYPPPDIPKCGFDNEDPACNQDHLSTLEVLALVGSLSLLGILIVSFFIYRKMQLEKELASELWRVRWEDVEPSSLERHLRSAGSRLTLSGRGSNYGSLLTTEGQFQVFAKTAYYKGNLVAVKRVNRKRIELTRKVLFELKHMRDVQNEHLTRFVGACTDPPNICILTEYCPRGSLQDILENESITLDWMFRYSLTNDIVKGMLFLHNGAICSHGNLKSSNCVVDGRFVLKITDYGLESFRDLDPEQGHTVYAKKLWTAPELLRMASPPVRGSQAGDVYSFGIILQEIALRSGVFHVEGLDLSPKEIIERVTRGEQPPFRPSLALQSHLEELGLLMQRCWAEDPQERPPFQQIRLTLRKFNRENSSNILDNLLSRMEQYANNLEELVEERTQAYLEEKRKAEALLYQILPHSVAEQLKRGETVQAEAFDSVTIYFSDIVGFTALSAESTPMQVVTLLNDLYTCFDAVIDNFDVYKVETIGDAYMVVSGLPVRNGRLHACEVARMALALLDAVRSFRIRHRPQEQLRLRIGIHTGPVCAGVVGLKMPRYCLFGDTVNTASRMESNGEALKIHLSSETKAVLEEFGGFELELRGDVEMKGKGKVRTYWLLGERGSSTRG
Rev-erbA confirm = Rev-erb alpha (human) modulation, hit confirmation. Rev-erb alpha FITC-DNA binding, fluorescence polarization, 90 min. 3,000 compounds, 61% hits. activation, % at 25 µM. shares compounds with NR1D1 modulator. AID 1259319;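 active = activation at or above a set limit, or at least 3 SD above the negative control mean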;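 note: 0% = 35 nM protein with DMSO and 100% = 750 nM protein high control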
RORg DNA counter = RORgamma DNA-binding activity, dose-response counter-screen | 910 compounds, 8% hits | shares compounds with NR1D1 modulator | purified RORgamma protein-FITC-DNA binding, fluorescence polarization | IC50, µM;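 active = Compounds whose fitted half-maximal concentration for disrupting protein-DNA binding is below 10 micromolar; the record names Rev-erb in its text, so the target is in doubt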
Numbers without * were called inactive; i = inactive; . = not tested or not shown.

SMILES	NR1D1 modulator	NPR2 activator	V-ATPase pHluor	PG9 binder	NPR1 activator	Rev-erbA confirm	others
CN(Cc1nc2ccccc2c(=O)[nH]1)C(=O)c1cc(-c2ccc(Br)cc2)nc2ccccc12	36.1*	2.6	-0.8	0.6	6.0	23.3*
CN(Cc1nc2ccccc2c(=O)[nH]1)C(=O)c1ccccc1OCc1ccc(Cl)cc1	3.5	-10.9	-0.9	-1.1	-14.2	.
COc1ccc2c(=O)c3c(=O)n(CCc4ccccc4)c(C(C)C)nc3oc2c1	24.6*	-1.5	6.8	-1.1	-6.3	0.6
Cc1ccnc(NC(=O)c2cc(-c3ccc(Cl)s3)nc3ccccc23)c1	24.4*	-4.8	-1.1	-3.5	-7.7	-6.0
CCN1C(=O)c2cccc3c(N)ccc(c23)C1=O	240.0*	-6.2	-1.5	-8.0	-48.4	245.9*	RORg DNA counter=5.26*
O=C(NCc1ccco1)c1ccc(Cn2c(=O)c3ccccc3n(Cc3cccc(Cl)c3)c2=O)cc1	1.0	3.5	-3.9	2.7	-4.7	.
CC1(C)c2ssc(=S)c2-c2ccccc2N1C(=O)CSC1=NCCS1	9.1	-0.8	-5.2	1.5	-2.1	.
COc1cccc(C(=O)N(CCN2CCOCC2)Cc2ccc(OC)c(OC)c2)c1	-2.2	-7.1	.	.	2.9	.
O=S(=O)(c1cccc2cccnc12)N1CCC(c2cn3ccccc3n2)CC1	-2.5	3.5	.	.	0.0	.
COc1ccc(-n2nc(C(=O)NCC(=O)N3CCN(c4ccccc4F)CC3)c3ccccc3c2=O)cc1	25.4*	5.0	-2.3	4.8	-0.2	-8.3
CCN1CCCCC(NC(=O)c2ccc(C)cc2)C1=O (stereo unspecified)	-3.7	-0.4	.	.	-1.8	.
COc1ccc(-n2c(COc3ccc(Cl)cc3)nnc2SCC(=O)c2ccc(-c3ccccc3)cc2)cc1	22.5*	1.9	.	.	1.5	2.3
O=C(c1cc(-c2ccccc2Cl)nc2ccc(Br)cc12)N1CCN(c2ccccn2)CC1	18.6*	-0.1	0.0	3.7	-5.7	8.6
CCOC(=O)N1CCC(n2c(SCC(=O)c3ccccc3)nc3ccsc3c2=O)CC1	36.8*	1.1	-0.6	-2.2	6.5	55.4*	RORg DNA counter=i
COc1ccc(C(=O)OCCCN(C)C2CN(Cc3cn(Cc4ccccc4Cl)nn3)S(=O)(=O)C2)cc1OC (stereo unspecified)	-2.8	-8.5	.	.	-1.8	.
O=S(=O)(c1ccccc1F)N1CCC(c2nc3ccccc3o2)CC1	-0.5	-7.1	.	.	-4.2	.
O=C(NCc1ccco1)c1ccc(Cn2c(=O)c3sccc3n(Cc3cccc(F)c3)c2=O)cc1	34.3*	6.2	-1.1	-0.6	-0.2	36.7*	RORg DNA counter=>40
Cc1cccc(Nc2nc3ccccc3n3nnnc23)c1	16.6	-1.7	-1.1	2.4	-2.9	.
Cc1ccc(-n2c(SCc3cccc(F)c3)nc3sc4c(c3c2=O)CCCC4)cc1	1.5	0.3	.	.	0.6	.
Cc1cc(NC(=O)c2ccc(S(=O)(=O)N3CCCC3)cc2)nc2c1c(=O)oc1ccccc12	35.9*	-2.3	2.3	-1.1	3.5	7.6
CCCCCC[n+]1ccccc1/C=C/c1ccc(N(C)C)cc1	33.9*	-8.3	.	-11.0	-12.6	36.9*	RORg DNA counter=i
CC(=O)c1cc2c(cc1N/C(=N/S(=O)(=O)c1ccc(C)cc1)c1ccc(Cl)cc1)OCO2	91.8*	0.3	-7.0	-2.1	-3.9	57.3*	RORg DNA counter=>40
Cc1ccc(N2CCOCC2)c2c1C(=O)c1ccccc1C2=O	8.3	6.5	2.3	-9.4	6.1	.
CCOC(=O)c1ccccc1NC(=O)Cn1cnc2c(cnn2-c2ccc(OC)cc2)c1=O	21.8*	-11.0	.	-1.2	6.6	9.0
CCOC(=O)COc1ccc(C(C)c2ccc(NC(=O)OC(C)(C)C)cc2)cc1 (stereo unspecified)	-1.1	-4.4	.	.	4.5	.
SMILES	NR1D1 modulator	NPR2 activator	V-ATPase pHluor	PG9 binder	NPR1 activator	Rev-erbA confirm	others
COc1cc(C(=O)Nc2nc(-c3cc(C)ccc3C)c(C)s2)ccc1OCC(=O)Nc1ccc(F)cc1	71.2*	4.1	0.7	-0.2	13.0	48.8*	RORg DNA counter=>40
O=C1NC(=O)c2c(Br)c(Br)c(Br)c(Br)c21	395.4*	-5.8	1.5	2.5	6.6	441.7*	RORg DNA counter=7.53*
C[C@@H]1C[C@H]2[C@@H](C)C(=O)N3[C@H](c4ccccc4)[C@H](C)C[C@H]3[C@@H](C)C(=O)N2[C@@H]1c1ccccc1	-2.3	5.2	.	.	3.4	.
CS(=O)(=O)Nc1ccc(-c2ccc(/C=C3\SC(N)=NC3=O)o2)cc1	44.2*	-2.8	1.7	-11.6	-1.6	33.0*	RORg DNA counter=>40
CNC(=O)COc1ccccc1C(=O)Nc1ccc2c(c1)oc1ccccc12	58.2*	-12.0	3.9	1.0	-0.8	78.8*	RORg DNA counter=i
CCN(Cc1cccs1)c1ncnc2ccc(-c3ccc4c(c3)OCO4)cc12	3.7	7.5	.	.	7.1	.
CN(C)c1ccc(/C=C2/C=C(c3ccc4c(c3)CCCC4)OC2=O)cc1	24.6*	5.3	-4.4	1.5	2.5	3.1
Brc1ccc2nc(-c3ccc(CN4CCC(c5nc6ccccc6[nH]5)CC4)cc3)c(-c3ccccc3)nc2c1	16.5*	8.9	.	-1.3	6.5	12.2*
COc1ccc2[nH]c(=O)c(CN(C)C(=O)c3cccs3)cc2c1	5.6	0.8	-0.1	1.0	-3.0	.
COc1ccc(C=Nn2c(-c3n[nH]c4c3CCC4)n[nH]c2=S)cc1OCc1ccccc1	1.3	5.6	.	.	2.3	.
COc1ccccc1Cc1c(-c2cccc(Cl)c2)nc2c(C)cc(Br)cn12	22.3*	-11.9	.	2.2	-10.5	10.8*
CCc1cc2cc3c(cc2nc1SCC(=O)Nc1nccs1)OCO3	224.8*	-1.8	1.3	14.5*	6.1	122.5*	RORg DNA counter=>40
O=C(c1ccco1)N1CCC(Oc2cccnc2)CC1	-4.2	-3.1	.	.	1.7	.
COCC#Cc1ccc(CC[C@H]2O[C@H]3CC[C@H](CO)O[C@H]3C[C@H]2n2cc(C(C)(C)O)nn2)cc1	-2.2	4.4	.	.	5.7	.
CC(=O)Nc1ccc(S(=O)(=O)Nc2ccn(Cc3ccccc3Cl)n2)cc1	14.7*	-1.6	-1.0	-1.7	-1.9	-3.2
Fc1cccc(CNC(=S)OC2CCC23CCC(c2ccccc2)CC3)c1 (stereo unspecified)	2.4	-2.3	.	.	0.1	.
Cc1ccc(-n2nc3c(N4CCC(C(=O)NCc5ccccc5C)CC4)nnc(C)c3c2C)cc1	.	.	-3.5	.	.	.
CSc1nc(C)c2c(n1)N(c1ccc(C(F)(F)F)cc1)CC2	22.8*	0.4	-0.3	-0.8	0.8	1.0
CC1(Cc2ccccc2Cl)C(=O)Nc2ccc(OC(F)(F)F)cc21 (stereo unspecified)	35.5*	-2.4	.	-0.1	-7.0	45.0*	RORg DNA counter=>40
